Assay outcomes: PubChem, National Center for Advancing Translational Sciences (NCATS)
Sampled rows, rich in hits. Any-hit rate of the full collection: about 1.3%.
RGS4 inh – inhibitors of human regulator of G protein signaling 4 | 390,000 compounds, 0.039% hits | Potency, µM (doses to about 114 µM), inactives show top-dose activity change, negative = inhibition, actives largely listed as inhibitors | AID 504845 | P49798 | Transcreener GDP fluorescence polarization, RGS4-accelerated GTP hydrolysis; further: on the % scale 0 is the no-effect control and ±100 the full control effect; nearly all actives have a fitted effect of over 75% in size
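MLSMR compounds (23 nl, pin-transferred) preincubated 10 min at room temperature with a 500nM (2x) first reagent, then RGS4 at 900nM (2x) plus Transcreener GDP mix added; fluorescence polarization (620/688 nm) read before and after 90 min at 30 °C.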
EPAC2 agonist – activates human EPAC2 exchange factor. 360,000 compounds, 0.079% hits. AID 720711. EPAC2 activation, biochemical qHTS; response scale: 100% = 6.5 mM cAMP response. Potency, µM (doses to about 154 µM), inactives show at the highest dose activation, hits mostly activators; further: nearly all actives have a fitted effect of over 50% in size
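Setup: EPAC2 100 nM, labeled Rap1B complex 250 nM, free GDP 50 uM. Compound titrations pinned in, brief spin, 5 min room temperature incubation. Kinetic fluorescence read over 30 min, normalized to 6.5 mM cAMP.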
EPAC1 ag – agonists of human EPAC1. O95398. EPAC1 agonist qHTS, biochemical assay; response scale: 100% = response to 6.5 mM cAMP. Potency, µM (top dose mostly 154 µM), without a hit: at the highest dose activation, actives largely listed as activators. 360,000 compounds, 0.073% hits. AID 720707; further: nearly all actives have a fitted effect of over 60% in size
Target sequence (O95398 whole entry, looked up): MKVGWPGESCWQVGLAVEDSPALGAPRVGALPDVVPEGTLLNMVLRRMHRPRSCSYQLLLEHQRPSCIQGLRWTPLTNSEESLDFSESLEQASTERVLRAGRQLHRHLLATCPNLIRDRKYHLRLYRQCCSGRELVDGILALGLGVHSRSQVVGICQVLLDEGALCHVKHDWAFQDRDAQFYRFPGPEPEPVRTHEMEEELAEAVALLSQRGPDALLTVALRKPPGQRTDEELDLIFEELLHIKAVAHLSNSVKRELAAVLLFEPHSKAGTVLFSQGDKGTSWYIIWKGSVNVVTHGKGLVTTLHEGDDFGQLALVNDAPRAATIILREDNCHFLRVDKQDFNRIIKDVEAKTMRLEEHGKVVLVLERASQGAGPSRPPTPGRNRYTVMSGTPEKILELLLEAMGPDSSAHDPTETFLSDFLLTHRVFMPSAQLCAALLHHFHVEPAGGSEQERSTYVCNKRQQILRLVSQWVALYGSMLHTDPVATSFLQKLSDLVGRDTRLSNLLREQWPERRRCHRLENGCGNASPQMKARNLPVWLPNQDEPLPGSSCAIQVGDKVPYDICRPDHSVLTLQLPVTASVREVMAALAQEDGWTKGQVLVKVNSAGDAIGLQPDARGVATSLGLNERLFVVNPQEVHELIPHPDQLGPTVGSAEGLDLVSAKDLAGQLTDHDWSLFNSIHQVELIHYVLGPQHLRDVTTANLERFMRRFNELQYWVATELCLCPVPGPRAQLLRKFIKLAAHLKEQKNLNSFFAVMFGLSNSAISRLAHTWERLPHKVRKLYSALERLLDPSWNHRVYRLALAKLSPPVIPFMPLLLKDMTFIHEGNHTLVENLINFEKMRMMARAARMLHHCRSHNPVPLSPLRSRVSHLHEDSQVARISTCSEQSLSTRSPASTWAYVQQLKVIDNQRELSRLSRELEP
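Multi-concentration qHTS readout: loss of Rap1B-bound BODIPY-GDP fluorescence driven by 100 nM EPAC1 with excess GDP (50 uM), monitored kinetically at room temperature; agonist response expressed relative to 6.5 mM cAMP.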
EPAC2 antag – blocks human EPAC2 exchange factor | 360,000 compounds, 0.18% hits | Q8WZA2 | Potency, µM (series often up to 114 µM), inactives show top-dose activity, negative = inhibition, hits mostly inhibitors | EPAC2 GEF exchange of Rap1B-BODIPY-GDP, fluorescence; further: on the % scale 0 is the no-effect control and ±100 the full control effect; nearly all actives have a fitted effect of over 45% in size
EPAC1 antagonist – antagonists of human EPAC1. O95398. EPAC1 GEF assay, Rap1b-BODIPY-GDP exchange fluorescence. Potency, µM (top dose mostly 115 µM), for inactives: at the highest dose activity change, negative = inhibition, actives largely listed as inhibitors. 360,000 compounds, 0.14% hits;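 further: plate controls were vehicle for no effect and positive control for full effect; nearly all actives have a fitted effect of over 50% in size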
BRCA1 expr up – activators of BRCA1 expression; Potency, µM (doses to about 46.1 µM), without a hit: at the highest dose activation, actives largely listed as activators; 380,000 compounds, 1.1% hits; MCF7-BRCA1-FFLuc reporter, luminescence, 48 h; response scale: scaled: vehicle 0%, 10 µM genistein 100%; further: nearly all actives have a fitted effect of over 80% in size
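Reporter cells (MCF7, BRCA1 promoter-firefly luciferase) received library compounds across a concentration series for 48 h. End-point luminescence was measured and concentration-effect curves derived after normalization.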
Starred values were filed as active, the others as inactive; [ ] = another dose, or the depositor's remark. The call rests on the fitted dose curve; in most records, active means well fitted curve in the direction sought with a large enough effect; inconclusive means small, poorly fitted or top-dose-only effect, or another doubt; inactive means no such curve, though single readings can be large; an effect the other way counts as inactive or inconclusive. Potency means the concentration at half of the fitted maximal effect.

Results for O=C(CSCc1ccccc1F)NCc1ccccc1 ?
RGS4 inh: 10.1%; EPAC2 agonist: 2.8%; EPAC1 ag: -2.5%; EPAC2 antag: -3.1%; EPAC1 antagonist: -8.0%; BRCA1 expr up: 7.08µM*

Results for C/C(=N\Nc1ccc(Cl)c(C(=O)O)c1)c1cccc([N+](=O)[O-])c1 ?
RGS4 inh: 0.6%; EPAC2 agonist: -0.1%; EPAC1 ag: -3.6%; EPAC2 antag: 11.5%; EPAC1 antagonist: -11.9%; BRCA1 expr up: 14.1µM*

How did CC(=O)Cc1nsc(NC(=O)c2ccc(COc3cccc(C)c3)o2)n1 do in these assays?
RGS4 inh: 35.7%; EPAC2 agonist: -1.2%; EPAC1 ag: 0.9%; EPAC2 antag: -17.9%; EPAC1 antagonist: -11.5%; BRCA1 expr up: 3.9%

How did Cc1cc(C)nc(-n2nc(C)c(Sc3ccc(F)cc3)c2N)n1 do in these assays?
RGS4 inh: -4.3%; EPAC2 agonist: 4.6%; EPAC1 ag: -3.2%; EPAC2 antag: -1.0%; EPAC1 antagonist: -2.3%; BRCA1 expr up: 7.08µM*

What do the screens show for `CCc1ccc(NC(=O)c2sc3nc(C)cc(C)c3c2NC(=O)c2ccccc2)cc1`?
RGS4 inh: 12.2%; BRCA1 expr up: 0.0%

Results for O=C(O)c1c2c(nc3ccccc13)/C(=C/c1ccc(OC(F)F)cc1)CCC2 ?
RGS4 inh: -4.0%; EPAC2 agonist: 4.1%; EPAC1 ag: 2.9%; EPAC2 antag: -15.1%; EPAC1 antagonist: 5.1%; BRCA1 expr up: inconclusive

Results for COc1ccc(NC(=O)c2cc(-c3cccs3)on2)cc1 ?
RGS4 inh: -4.4%; EPAC2 agonist: 9.6%; EPAC1 ag: 8.1%; EPAC2 antag: 2.7%; EPAC1 antagonist: -28.7%; BRCA1 expr up: 4.47µM*

What do the screens show for `CCOC(=O)c1nnsc1C(OC)Oc1ccccc1` (configuration not stated)?
RGS4 inh: -11.4%; EPAC2 agonist: 5.4%; EPAC1 ag: 5.9%; EPAC2 antag: -2.6%; EPAC1 antagonist: -0.6%; BRCA1 expr up: 6.4%

Results for CN(C)c1nc(NNC(=O)c2ccccc2)nc(N(C)C)n1 ?
RGS4 inh: -10.2%; EPAC2 agonist: 3.5%; EPAC1 ag: 2.2%; EPAC2 antag: -4.0%; EPAC1 antagonist: inconclusive; BRCA1 expr up: -23.2%

What do the screens show for `COc1ccc(N/C=C(\[N+](=O)[O-])S(=O)(=O)c2ccccc2)cc1`?
RGS4 inh: -27.1%[56.9 µM]; EPAC2 agonist: -0.7%; EPAC1 ag: 14.1%; EPAC2 antag: 1.7%; EPAC1 antagonist: -7.2%; BRCA1 expr up: -0.5%

What do the screens show for `O=C(c1ccccc1)c1ccc(O)cc1O`?
RGS4 inh: 6.7%; EPAC2 agonist: 100µM*; EPAC1 ag: 100µM*; EPAC2 antag: 95.7%; EPAC1 antagonist: 107.5%; BRCA1 expr up: 23.4%

Results for Cc1ccsc1/C=C(\CC(=O)O)c1nc2ccccc2o1 ?
RGS4 inh: 6.2%; EPAC2 agonist: 2.5%; EPAC1 ag: -8.9%; EPAC2 antag: 3.9%; EPAC1 antagonist: -5.4%; BRCA1 expr up: 7.94µM*

What do the screens show for `N#Cc1c(-c2ccccc2)nc(SCC(=O)Nc2ccccc2)[nH]c1=O`?
RGS4 inh: 4.1%; EPAC2 agonist: -10.8%; EPAC1 ag: -7.0%; EPAC2 antag: -6.2%; EPAC1 antagonist: -26.6%; BRCA1 expr up: -14.8%

How did O=C(NC1CCCC1)c1cc(-c2ccccc2O)on1 do in these assays?
RGS4 inh: -7.1%; EPAC2 agonist: 3.5%; EPAC1 ag: 3.5%; EPAC2 antag: 2.5%; EPAC1 antagonist: -2.0%; BRCA1 expr up: 2.82µM*

Results for CC(Oc1ccc(Cl)cc1Cl)C(=O)Nc1ccncc1 (configuration not stated) ?
RGS4 inh: -9.0%; EPAC2 agonist: 1.3%; EPAC1 ag: -2.9%; EPAC2 antag: 1.0%; EPAC1 antagonist: 5.4%; BRCA1 expr up: -12.7%
